# Whole data set: some 33,000 sequences, median “E-score (-0.5 to 0.5)” near -0.011, cut for the highest 2% near 0.28. The sample as a whole holds a higher share of the highest values than the screen did.
# Biological target: T1, Gcr1 (UniProt P07261)
# T1 sequence: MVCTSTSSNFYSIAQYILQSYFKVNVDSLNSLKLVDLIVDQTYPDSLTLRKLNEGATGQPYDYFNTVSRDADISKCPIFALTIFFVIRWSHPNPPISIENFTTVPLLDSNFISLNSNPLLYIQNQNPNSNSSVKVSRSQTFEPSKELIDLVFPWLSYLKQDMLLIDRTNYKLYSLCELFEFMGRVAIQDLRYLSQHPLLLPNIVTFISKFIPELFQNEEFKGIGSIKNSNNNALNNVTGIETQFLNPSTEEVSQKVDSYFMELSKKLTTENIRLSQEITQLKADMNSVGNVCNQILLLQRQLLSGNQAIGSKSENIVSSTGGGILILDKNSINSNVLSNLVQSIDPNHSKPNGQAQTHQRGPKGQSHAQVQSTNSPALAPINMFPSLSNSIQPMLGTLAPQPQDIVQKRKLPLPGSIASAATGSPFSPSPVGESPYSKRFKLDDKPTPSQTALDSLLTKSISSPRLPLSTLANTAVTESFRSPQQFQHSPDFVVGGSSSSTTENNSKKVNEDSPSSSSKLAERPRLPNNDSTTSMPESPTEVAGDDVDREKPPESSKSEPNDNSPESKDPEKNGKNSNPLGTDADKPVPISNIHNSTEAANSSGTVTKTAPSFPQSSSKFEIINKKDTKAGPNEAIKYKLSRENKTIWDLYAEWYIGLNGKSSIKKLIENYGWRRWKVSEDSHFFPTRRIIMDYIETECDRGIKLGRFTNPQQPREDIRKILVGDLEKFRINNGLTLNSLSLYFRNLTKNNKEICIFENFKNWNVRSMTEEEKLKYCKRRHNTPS
# Assay: PBM E-score (8-mer binding enrichment) (E-score (-0.5 to 0.5)); higher = stronger / more preferred TF binding
# Details: protein concentration: 100 nM; construct: GST-full length
# Protocol: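 Universal 'all 10-mer' protein binding microarrays (Agilent AMADID 015681) probed with GST-tagged S. cerevisiae TFs (full-length or DBD) made by in vitro transcription/translation (PURExpress), about 100-200 nM. Bound TF was detected with fluorescent anti-GST. Each ungapped 8-mer (which stands for itself and its reverse complement) is scored by the PBM enrichment score (E-score), a modified Wilcoxon-Mann-Whitney statistic from -0.5 to +0.5, computed with the Universal PBM Analysis Suite. Scale: above 0.35 generally sequence-specific binding.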
row,Sequence,PBM E-score
1,TAATCCAA,0.134
2,ACATTCCT,0.0561
3,CGGGCACC,0.376
4,ACAGGGAC,0.107
5,TGATTCCA,0.0933
6,GACGGCGC,-0.0687
7,AGTCGAGC,-0.0406
8,GAGCATCC,0.398
9,AAGGGCAC,-0.16
10,AGGAGCCA,0.214
11,GAATCCAA,0.309
12,ATTATCCG,0.00436
13,GGCGGGAA,0.0372
14,CAGTGAGG,-0.176
15,CGCTTCCC,0.273
16,CTGCGACA,-0.106
17,CTGGAAAC,0.196
18,CATAGGAA,0.134
19,GGCAGCTA,0.318
20,CCGCGCAG,-0.219
21,CATCCAAC,-0.0403
22,AAGGGGTC,-0.19

row,Sequence,PBM E-score
1,CGCGAGTC,-0.109
2,CGGAGCCG,0.0209
3,AGCCACTG,0.11
4,CGGCCCCC,0.0724
5,AATGCCGA,-0.178
6,TCCCCAAA,0.226
7,CGGGCACG,0.107
8,GGGGACCC,0.291
9,ACCCGCTC,-0.0223
10,CAATAGGA,0.13
11,ACGCTTGA,0.0746
12,ACGGTAAG,-0.0708
13,CAGGCGCC,0.361
14,CGCACCCC,0.0174
15,CCGCCCTA,-0.0561
16,GACAAACA,-0.0622
17,AAGTGGAA,0.41
18,AGCGCCCC,0.153
19,GAAGCCAC,0.417
20,CGGTGCCA,0.00263
21,GGTTTCCA,0.119
22,GAGTCCAC,0.257

row,Sequence,PBM E-score
1,AGAAGCAG,0.174
2,CCCATAGC,-0.16
3,TCGGGACA,-0.0131
4,CTATTGGC,0.0102
5,CACCAAGG,0.0974
6,ATAGGCTG,-0.0658
7,AAGACGCC,0.349
8,CCGGCTGA,-0.138
9,AGGCTGGA,-0.133
10,GCCGTCCC,-0.0711
11,GAAGCACA,0.117
12,TATACGCA,0.285
13,GCCTCTCA,-0.0769
14,AAATTTTA,0.126
15,GCGCGCCC,0.0734
16,GATTGGAA,0.258
17,GTCAGAAA,0.0237
18,CGGAAGTC,-0.00248
19,CCATCCAA,-0.121
20,CGCCGCAC,0.0199
21,AGGGAATA,0.0244
22,AGTGGCTA,-0.0284

row,Sequence,PBM E-score
1,AGGTTGCG,0.136
2,ACGGACGC,0.14
3,AGCAACCG,0.0554
4,AATAGTGC,-0.175
5,CCCACGAG,-0.0381
6,CCGCACAC,-0.0537
7,CGACGCGC,0.0401
8,AACATGTG,0.141
9,CTGGATGC,0.425
10,ACAGGAAA,0.125
11,ACACGCCT,-0.087
12,TAAAGAAA,0.162
13,AGTGGTGC,0.305
14,CAAAGGCG,-0.134
15,ATAATTAA,0.134
16,ATGGTGCC,0.227
17,CAGCAGCC,0.359
18,GGCGCCGA,0.286
19,AAGCTTCG,0.129
20,ACGCTGCC,0.339

# From the supplement of paper PMC3334620
